tested on: Plasmodium falciparum; test: GSK_TCMDC: Inhibition of Plasmodium falciparum 3D7 in whole red blood cells, using parasite LDH activity as an index of growth. Test compounds present at 2uM; format: functional

Row | Structure (SMILES) | Inhibition
1 | N#Cc1ccc(N2C[C@@H](OCc3ccccc3)C[C@H]2C(=O)NCCC(c2ccccc2)c2ccccc2)c2ccccc12 | 93%
2 | FC(F)(F)Oc1cccc(CNc2noc(-c3sccc3Br)n2)c1 | 100%
3 | COc1cc(Cc2cnc(N)nc2N)cc(OC)c1OC [TRIMETHOPRIM] | 88%
4 | O=C(Nc1ccc(Cn2ncc(N3CCCNCC3)c(Cl)c2=O)cc1)Nc1cccc(SC(F)(F)F)c1.O=C(O)C(F)(F)F | 92%
5 | Cc1cccc2nc(-c3ccc(-c4ccc(CN5CCN(CC6CCCN(C)C6)CC5)cc4)s3)[nH]c12.O=C(O)C(F)(F)F (configuration not stated) | 100%
6 | CCCCc1cc(NCc2ccncc2)nc(Nc2cccc(OC)c2)n1 | 100%
7 | Cc1onc(-c2c(Cl)cccc2Cl)c1C(=O)NC1=NC(C)(C)ON1c1ccccc1 | 97%
8 | O=C(O)c1ccc(-c2c[nH]c3ncc(-c4ccc(Cl)cc4)cc23)cc1 | 97%
9 | Cc1ccc(NC(=O)Nc2ccc(Cl)cc2)cc1-c1cccc(C(=O)Nc2ccc(F)cc2)c1 | 96%
10 | O=C(Cn1c(CCc2cccc(F)c2F)cc(=O)c2ccccc21)N(CCN1CCCCC1)Cc1ccc(-c2ccc(C(F)(F)F)cc2)cc1.O=C(O)C(O)C(O)C(=O)O | 100%
11 | COc1ccc(NC(=O)Nc2ccc(-c3ccc(-c4nc5cccc(C)c5[nH]4)s3)cc2)cc1 | 100%
12 | Cc1nc(Nc2ccc(F)cc2)nc(N2CCc3ccccc3C2C)c1CO (configuration not stated) | 100%
13 | CC(C)CC(NC(=O)c1cc2ccccc2s1)C(=O)N1CCCCCC1c1ccc(C(C)(C)C)cc1 (configuration not stated) | 91%
14 | COc1ccc(Nc2nc(NCc3ccc(-n4ccnc4)cc3)cc(-c3ccc(OC)cc3)n2)cc1 | 96%
15 | CSC1=NC(=Nc2ccccc2C)C2(CCC(C(C)(C)C)CC2)N1c1ccccc1Cl.I (configuration not stated) | 96%
16 | CS(=O)(=O)CCNCc1cccc(-c2ccc3c(Nc4cc(O)c(Cl)cc4F)ccnc3c2)c1 | 100%
17 | CC(C)COc1ccc(Cl)cc1Cc1nc(-c2nc3ccc(CN(C)C)cc3[nH]2)co1.Cl | 97%
18 | O=C(O)C(F)(F)F.Oc1ccc(CCNc2nc(NCc3ccccc3-c3ccc(C(F)(F)F)cc3)nc(NC3CCNCC3)n2)cc1 | 97%
19 | Cc1cc(=O)[nH]c(-n2nc(C)cc2NC(=O)C2(c3ccc(Cl)cc3)CCCC2)n1 | 96%

Row | Structure (SMILES) | Inhibition
20 | Cc1cc(-c2cc3nc4c(c(O)n3n2)CCCC4)c(C)o1 | 94%
21 | COc1ccc(O)c(Cc2cnc3nc(N)nc(N)c3c2C)c1.O=C(O)C(F)(F)F | 94%
22 | CN1CCN(CCCCCNc2c3ccccc3nc3ccccc23)CC1.Cl | 99%
23 | CN1CCC[C@H]1COc1ccc(CN2CC[C@H](NC(=O)c3ccc(Cl)c(Cl)c3)C2)cc1Cl.O=C(O)C(F)(F)F | 97%
24 | Cl.O=C(C=Cc1ccc(C(=O)Nc2ccc(C3=NCCN3)cc2)cc1)Nc1ccc(C2=NCCN2)cc1 | 97%
25 | COc1cccc(CNC(=O)[C@H]2CNCCN2C(=O)CCCc2ccccc2)c1.O=C(O)C(F)(F)F | 91%
26 | COc1cccc(C2CCN(CCCCNC(=O)c3ccc(NC(=O)c4ccc(Cl)cc4)cc3)CC2)c1 | 99%
27 | COc1ccc(-c2c(-c3ccc(OCc4ccccc4)cc3O)n[nH]c2C(F)(F)F)cc1 | 93%
28 | COc1ccc2[nH]c(/C=C/c3cccc4ccc(C)nc34)nc2c1 | 98%
29 | Cc1cc(=NN=Cc2ccccc2F)c2cc(F)ccc2[nH]1 | 100%
30 | COC(=O)c1c(C#N)c(OC)cc(O)c1CSC[C@H](Nc1nc(-c2ccc([N+](=O)[O-])cc2)cs1)C(=O)NCCN1CCCCC1 | 85%
31 | COc1ccc2nc(C)cc(N/N=C/c3ccc([N+](=O)[O-])o3)c2c1 | 100%
32 | O=C(/C=C/c1ccc(Cl)cc1)NCCCCCN1CCCN(C(=O)Nc2ccc(Cl)c(C(F)(F)F)c2)CC1 | 95%
33 | Nc1c(Cl)cc(C(O)CNCCCCCOCCCc2ccc(O)c3ncccc23)cc1Cl.O=C(O)/C=C/C(=O)O (configuration not stated) | 90%
34 | CS(=O)(=O)c1ccc(-c2cnc(N)c(-c3cccc(O)c3)c2)cc1 | 98%
35 | CCOC(=O)CCCOc1c(OC)cc(Cc2cnc(N)nc2N)cc1OC | 96%
36 | CCCCc1ccc2ncc(C(=O)OCC)c(O)c2c1 | 95%
37 | FC(F)(F)c1ccc2[nH]c(-c3ccc(-c4cccc(CN5CCCCC5)c4)cc3)nc2c1.O=C(O)C(F)(F)F | 100%

From ChEMBL document CHEMBL1157539, “Thousands of chemical starting points for antimalarial lead identification” (Nature, 2010)
